Laboratory results taken from PubChem BioAssay AID1159580 (chemical genetic matrix, 2015).
The whole screen tested about 5,500 compounds, of which about 2,000 (36%) were called active. Roughly 18% stayed inconclusive and do not appear here. Rule as the data show it: active = normalized growth mostly below about 0.91 (no sharp cut-off); inconclusive = no clear call, values can overlap the other calls; inactive = mostly above about 0.92. Some of the results follow.

Experiment: chemical genetic growth profiling, strain panel (AID 1159580);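 also: tested at 20 µM; growth read once vehicle control cultures reached saturation at 30 °C; 1 = growth at the plate median or of vehicle wells; lower values mean less growth of the strain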
Settings: S. cerevisiae deletion strains, growth OD

Measured: normalized growth

COc1ccc(-c2coc3cc(O)ccc3c2=O)c(OC)c1O
inactive: locus YAL013W, strain DEP1, active compounds read low 0.991 | locus YAL021C, strain ccr4, active compounds read low 0.979 | locus YAL026C, strain drs2, active compounds read low 0.979 | locus YAL030W, strain snc1, active compounds read low 0.947 | locus YBL061C, strain skt5, active compounds read low 0.973 | locus YBR009C, strain hhf1, active compounds read low 0.966 | locus YBR021W, strain FUR4, active compounds read low 1.12 | locus YBR023C, strain chs3, active compounds read low 0.98 | locus YBR171W, strain sec66, active compounds read low 0.983 | locus YBR229C, strain ROT2, active compounds read low 0.949 | locus YBR231C, strain swc5, active compounds read low 0.989 | locus YBR279W, strain paf1, active compounds read low 0.983 | locus YCL011C, strain gbp2, active compounds read low 0.977 | locus YCL016C, strain dcc1, active compounds read low 0.978 | locus YCL029C, strain bik1, active compounds read low 0.972 | locus YCL061C, strain MRC1, active compounds read low 0.991 | locus YCL069W, strain vba3, active compounds read low 0.981 | locus YCR088W, strain abp1, active compounds read low 0.983 | locus YDL005C, strain med2, active compounds read low 0.977 | locus YDL035C, strain GPR1, active compounds read low 1 | locus YDL040C, strain nat1, active compounds read low 0.987 | locus YDL074C, strain BRE1, active compounds read low 1.03 | locus YDL101C, strain DUN1, active compounds read low 0.97 | locus YDL185W, strain tfp1, active compounds read low 0.968 | locus YDL192W, strain arf1, active compounds read low 0.984 | locus YDR001C, strain nth1, active compounds read low 0.983 | locus YDR069C, strain doa4, active compounds read low 0.947 | locus YDR101C, strain arx1, active compounds read low 0.975 | locus YDR137W, strain rgp1, active compounds read low 0.986 | locus YDR159W, strain sac3, active compounds read low 0.953 | locus YDR162C, strain NBP2, active compounds read low 0.966 | locus YDR195W, strain ref2 0.94 | locus YDR297W, strain sur2, active compounds read low 0.979 | locus YDR318W, strain mcm21, active compounds read low 0.99 | locus YDR334W, strain swr1, active compounds read low 0.967 | locus YDR335W, strain msn5, active compounds read low 0.991 | locus YDR388W, active compounds read low 0.988 | locus YDR392W, strain spt3, active compounds read low 0.945 | locus YDR502C, strain sam2, active compounds read low 0.977 | locus YEL003W, strain gim4, active compounds read low 0.976 | locus YEL037C, strain rad23, active compounds read low 0.967 | locus YEL061C, strain CIN8 (second series), active compounds read low 0.967 | locus YEL061C, strain CIN8, active compounds read low 0.985 | locus YER015W, strain faa2, active compounds read low 0.983 | locus YER016W, strain bim1, active compounds read low 0.986 | locus YER110C, active compounds read low 0.962 | locus YER111C, strain swi4, active compounds read low 0.971 | locus YER155C, strain BEM2 (second series), active compounds read low 0.985 | locus YER155C, strain BEM2, active compounds read low 1 | locus YER167W, strain BCK2, active compounds read low 0.983 | locus YFR010W, strain ubp6, active compounds read low 0.968 | locus YGL078C, strain dbp3, active compounds read low 0.986 | locus YGL086W, strain mad1, active compounds read low 0.971 | locus YGL167C, strain pmr1, active compounds read low 0.959 | locus YGL173C, strain kem1, active compounds read low 0.974 | locus YGL227W, strain vid30, active compounds read low 0.957 | locus YGL240W, strain doc1, active compounds read low 0.977 | locus YGL248W, strain PDE1, active compounds read low 0.982 | locus YGL253W, strain hxk2, active compounds read low 0.989 | locus YGR135W, strain pre9, active compounds read low 1.01 | locus YGR252W, strain gcn5, active compounds read low 1.12 | locus YHR013C, strain ard1, active compounds read low 0.933 | locus YHR027C, strain rpn1, active compounds read low 0.989 | locus YHR030C, strain SLT2, active compounds read low 0.99 | locus YHR079C, strain IRE1 (second series), active compounds read low 0.974 | locus YHR094C, strain hxt1, active compounds read low 0.988 | locus YHR129C, strain ARP1, active compounds read low 0.993 | locus YHR142W, strain chs7, active compounds read low 1 | locus YHR200W, strain rpn10, active compounds read low 0.991 | locus YIL066C, strain RNR3, active compounds read low 0.981 | locus YIL073C, strain SPO22, active compounds read low 0.98 | locus YIL125W, strain kgd1, active compounds read low 0.99 | locus YIR030C, strain dcg1, active compounds read low 0.985 | locus YJL092W, strain hpr5, active compounds read low 0.986 | locus YJL095W, strain BCK1 (second series), active compounds read low 0.986 | locus YJL095W, strain BCK1, active compounds read low 0.978 | locus YJL115W, strain asf1, active compounds read low 0.996 | locus YJL129C, strain trk1, active compounds read low 0.966 | locus YJL134W, strain LCB3, active compounds read low 0.983 | locus YJL154C, strain vps35, active compounds read low 0.977 | locus YJL164C, strain tpk1, active compounds read low 0.969 | locus YJL166W, strain qcr8, active compounds read low 0.98 | locus YJL168C, strain set2, active compounds read low 0.993 | locus YJL187C, strain SWE1 (second series), active compounds read low 0.963 | locus YJL187C, strain SWE1, active compounds read low 0.979 | locus YJR043C, strain POL32, active compounds read low 0.985 | locus YKL009W, strain mrt4, active compounds read low 0.965 | locus YKL068W, active compounds read low 0.975 | locus YKL085W, strain MDH1 (second series), active compounds read low 0.976 | locus YKL085W, strain MDH1, active compounds read low 0.976 | locus YKL160W, strain elf1, active compounds read low 0.999 | locus YKR001C, strain vps1, active compounds read low 1 | locus YKR026C, strain gcn3, active compounds read low 0.961 | locus YKR091W, strain srl3, active compounds read low 0.973 | locus YLL001W, strain dnm1, active compounds read low 1 | locus YLL026W, active compounds read low 0.991 | locus YLL041C, strain sdh2, active compounds read low 0.994 | locus YLR027C, strain aat2, active compounds read low 0.976 | locus YLR039C, strain RIC1, active compounds read low 0.97 | locus YLR058C, strain SHM2, active compounds read low 0.972 | locus YLR102C, strain apc9, active compounds read low 0.991 | locus YLR221C, strain rsa3, active compounds read low 0.966 | locus YLR258W, strain gsy2, active compounds read low 0.983 | locus YLR262C, strain YPT6 (second series), active compounds read low 0.977 | locus YLR262C, strain YPT6, active compounds read low 0.907 | locus YLR268W, strain sec22, active compounds read low 0.989 | locus YLR320W, strain mms22, active compounds read low 0.979 | locus YLR330W, strain CHS5, active compounds read low 0.99 | locus YLR342W, strain FKS1 (second series), active compounds read low 0.987 | locus YLR342W, strain FKS1, active compounds read low 0.967 | locus YLR357W, strain rsc2, active compounds read low 0.947 | locus YLR370C, strain arc18, active compounds read low 0.978 | locus YLR371W, strain rom2, active compounds read low 0.983 | locus YLR384C, strain iki3, active compounds read low 0.975 | locus YLR418C, strain cdc73, active compounds read low 1.01 | locus YML016C, strain PPZ1, active compounds read low 0.993 | locus YML032C, strain rad52, active compounds read low 0.983 | locus YML120C, strain ndi1, active compounds read low 0.971 | locus YML124C, strain tub3, active compounds read low 0.991 | locus YMR058W, strain fet3, active compounds read low 0.977 | locus YMR078C, strain ctf18, active compounds read low 0.982 | locus YMR125W, strain sto1, active compounds read low 0.96 | locus YMR129W, active compounds read low 0.981 | locus YMR205C, strain PFK2, active compounds read low 0.953 | locus YMR223W, strain ubp8, active compounds read low 0.981 | locus YMR231W, strain pep5, active compounds read low 0.982 | locus YMR307W, strain GAS1, active compounds read low 1.16 | locus YNL067W, strain RPL9B, active compounds read low 0.972 | locus YNL071W, strain lat1, active compounds read low 0.984 | locus YNL153C, strain GIM3, active compounds read low 0.954 | locus YNL209W, strain ssb2, active compounds read low 0.982 | locus YNL233W, strain BNI4, active compounds read low 1 | locus YNL248C, strain rpa49, active compounds read low 1 | locus YNL250W, strain rad50, active compounds read low 0.99 | locus YNL271C, strain bni1, active compounds read low 0.987 | locus YNL298W, strain CLA4, active compounds read low 0.992 | locus YNL307C, strain MCK1, active compounds read low 0.995 | locus YNL322C, strain KRE1 (second series), active compounds read low 0.953 | locus YNL322C, strain KRE1, active compounds read low 0.99 | locus YNR049C, strain mso1, active compounds read low 0.972 | locus YNR052C, strain pop2, active compounds read low 0.991 | locus YOL012C, strain htz1 0.858 | locus YOL147C, strain pex11, active compounds read low 0.988 | locus YOR001W, strain rrp6, active compounds read low 1 | locus YOR061W, strain CKA2, active compounds read low 0.966 | locus YOR069W, strain VPS5, active compounds read low 0.997 | locus YOR070C, strain gyp1, active compounds read low 0.985 | locus YOR080W, strain dia2, active compounds read low 0.965 | locus YOR083W, strain WHI5, active compounds read low 0.977 | locus YOR106W, strain vam3, active compounds read low 0.992 | locus YOR136W, strain idh2, active compounds read low 0.99 | locus YOR144C, strain elg1, active compounds read low 0.988 | locus YOR184W, strain ser1, active compounds read low 0.974 | locus YOR265W, strain rbl2, active compounds read low 0.985 | locus YOR270C, strain vph1, active compounds read low 0.977 | locus YOR290C, strain snf2, active compounds read low 0.92 | locus YOR316C, strain cot1, active compounds read low 0.984 | locus YPL051W, strain arl3, active compounds read low 1 | locus YPL055C, strain LGE1, active compounds read low 0.984 | locus YPL078C, strain atp4, active compounds read low 0.982 | locus YPL106C, strain sse1, active compounds read low 0.966 | locus YPL240C, strain hsp82, active compounds read low 1 | locus YPR119W, strain clb2, active compounds read low 0.973 | locus YPR141C, strain kar3, active compounds read low 0.985 | locus YPR163C, strain tif3, active compounds read low 0.997 | locus YPR167C, strain met16, active compounds read low 0.997 | strain wtn01, active compounds read low 0.981
